Measured values reported in PubChem BioAssay AID1159580 (chemical genetic matrix, 2015).
Out of some 5,500 compounds screened, about 2,000 (36%) were called active. Roughly 18% stayed inconclusive and do not appear here. Cut-off read from the data, not from the text of the source: active = normalized growth mostly below about 0.91 (no sharp cut-off); inconclusive = no clear call, values can overlap the other calls; inactive = mostly above about 0.92. The list shows a part of the results.

Assay: chemical genetic growth profiling, strain panel (AID 1159580);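 note: tested at 20 µM; growth read once vehicle control cultures reached saturation at 30 °C; 1 = growth at the plate median or of vehicle wells; lower values mean less growth of the strain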
Conditions: growth OD

Measured: normalized growth

CC(Oc1ccccc1)C(=O)N[C@@H]1C(=O)N2[C@@H]1SC(C)(C)[C@@H]2C(=O)O (some centres not stated)
inactive: S. cerevisiae deletion strains, locus YJR075W, strain HOC1, stronger effect = lower value 1.01 | S. cerevisiae deletion strains, locus YKL009W, strain mrt4, stronger effect = lower value 0.995 | S. cerevisiae deletion strains, locus YKL068W, stronger effect = lower value 1.01 | S. cerevisiae deletion strains, locus YKL085W, strain MDH1 (second series), stronger effect = lower value 1 | S. cerevisiae deletion strains, locus YKL085W, strain MDH1, stronger effect = lower value 1 | S. cerevisiae deletion strains, locus YKL160W, strain elf1, stronger effect = lower value 0.985 | S. cerevisiae deletion strains, locus YKL190W, strain CNB1, stronger effect = lower value 1.01 | S. cerevisiae deletion strains, locus YKR001C, strain vps1, stronger effect = lower value 1.02 | S. cerevisiae deletion strains, locus YKR026C, strain gcn3, stronger effect = lower value 0.993 | S. cerevisiae deletion strains, locus YKR091W, strain srl3, stronger effect = lower value 0.993 | S. cerevisiae deletion strains, locus YLL001W, strain dnm1, stronger effect = lower value 0.983 | S. cerevisiae deletion strains, locus YLL026W, stronger effect = lower value 0.998 | S. cerevisiae deletion strains, locus YLL041C, strain sdh2, stronger effect = lower value 0.992 | S. cerevisiae deletion strains, locus YLR027C, strain aat2, stronger effect = lower value 1 | S. cerevisiae deletion strains, locus YLR039C, strain RIC1, stronger effect = lower value 1.02 | S. cerevisiae deletion strains, locus YLR058C, strain SHM2, stronger effect = lower value 1.01 | S. cerevisiae deletion strains, locus YLR102C, strain apc9, stronger effect = lower value 1.02 | S. cerevisiae deletion strains, locus YLR113W, strain HOG1, stronger effect = lower value 1.01 | S. cerevisiae deletion strains, locus YLR221C, strain rsa3, stronger effect = lower value 0.981 | S. cerevisiae deletion strains, locus YLR258W, strain gsy2, stronger effect = lower value 0.986 | S. cerevisiae deletion strains, locus YLR262C, strain YPT6 (second series), stronger effect = lower value 1.01 | S. cerevisiae deletion strains, locus YLR262C, strain YPT6, stronger effect = lower value 1.04 | S. cerevisiae deletion strains, locus YLR268W, strain sec22, stronger effect = lower value 1.03 | S. cerevisiae deletion strains, locus YLR320W, strain mms22, stronger effect = lower value 0.984 | S. cerevisiae deletion strains, locus YLR330W, strain CHS5, stronger effect = lower value 1.01 | S. cerevisiae deletion strains, locus YLR342W, strain FKS1 (second series), stronger effect = lower value 1 | S. cerevisiae deletion strains, locus YLR342W, strain FKS1, stronger effect = lower value 1 | S. cerevisiae deletion strains, locus YLR357W, strain rsc2, stronger effect = lower value 0.978 | S. cerevisiae deletion strains, locus YLR370C, strain arc18, stronger effect = lower value 0.992 | S. cerevisiae deletion strains, locus YLR371W, strain rom2, stronger effect = lower value 1.02 | S. cerevisiae deletion strains, locus YLR384C, strain iki3, stronger effect = lower value 0.992 | S. cerevisiae deletion strains, locus YLR418C, strain cdc73, stronger effect = lower value 1.04 | S. cerevisiae deletion strains, locus YML016C, strain PPZ1, stronger effect = lower value 1.02 | S. cerevisiae deletion strains, locus YML032C, strain rad52, stronger effect = lower value 1.02 | S. cerevisiae deletion strains, locus YML120C, strain ndi1, stronger effect = lower value 0.985 | S. cerevisiae deletion strains, locus YML124C, strain tub3, stronger effect = lower value 1.02 | S. cerevisiae deletion strains, locus YMR058W, strain fet3, stronger effect = lower value 1 | S. cerevisiae deletion strains, locus YMR078C, strain ctf18, stronger effect = lower value 1.03 | S. cerevisiae deletion strains, locus YMR125W, strain sto1, stronger effect = lower value 0.992 | S. cerevisiae deletion strains, locus YMR129W, stronger effect = lower value 0.99 | S. cerevisiae deletion strains, locus YMR205C, strain PFK2, stronger effect = lower value 0.995 | S. cerevisiae deletion strains, locus YMR223W, strain ubp8, stronger effect = lower value 1.01 | S. cerevisiae deletion strains, locus YMR231W, strain pep5, stronger effect = lower value 1 | S. cerevisiae deletion strains, locus YMR263W, strain SAP30, stronger effect = lower value 1.01 | S. cerevisiae deletion strains, locus YMR307W, strain GAS1, stronger effect = lower value 1.02 | S. cerevisiae deletion strains, locus YNL067W, strain RPL9B, stronger effect = lower value 1.01 | S. cerevisiae deletion strains, locus YNL071W, strain lat1, stronger effect = lower value 0.996 | S. cerevisiae deletion strains, locus YNL128W, strain TEP1, stronger effect = lower value 1.02 | S. cerevisiae deletion strains, locus YNL153C, strain GIM3, stronger effect = lower value 1.01 | S. cerevisiae deletion strains, locus YNL183C, strain NPR1, stronger effect = lower value 0.972 | S. cerevisiae deletion strains, locus YNL209W, strain ssb2, stronger effect = lower value 0.996 | S. cerevisiae deletion strains, locus YNL233W, strain BNI4, stronger effect = lower value 1.02 | S. cerevisiae deletion strains, locus YNL248C, strain rpa49, stronger effect = lower value 0.991 | S. cerevisiae deletion strains, locus YNL250W, strain rad50, stronger effect = lower value 1.03 | S. cerevisiae deletion strains, locus YNL271C, strain bni1, stronger effect = lower value 1.02 | S. cerevisiae deletion strains, locus YNL298W, strain CLA4, stronger effect = lower value 1.03 | S. cerevisiae deletion strains, locus YNL307C, strain MCK1, stronger effect = lower value 1.03 | S. cerevisiae deletion strains, locus YNL322C, strain KRE1 (second series), stronger effect = lower value 1.01 | S. cerevisiae deletion strains, locus YNL322C, strain KRE1, stronger effect = lower value 1.01 | S. cerevisiae deletion strains, locus YNR049C, strain mso1, stronger effect = lower value 0.992 | S. cerevisiae deletion strains, locus YNR052C, strain pop2, stronger effect = lower value 1.02 | S. cerevisiae deletion strains, locus YOL006C, strain TOP1, stronger effect = lower value 1.05 | S. cerevisiae deletion strains, locus YOL012C, strain htz1 1.34 | S. cerevisiae deletion strains, locus YOL147C, strain pex11, stronger effect = lower value 1.02 | S. cerevisiae deletion strains, locus YOR001W, strain rrp6, stronger effect = lower value 1 | S. cerevisiae deletion strains, locus YOR061W, strain CKA2, stronger effect = lower value 1.02 | S. cerevisiae deletion strains, locus YOR069W, strain VPS5, stronger effect = lower value 1.01 | S. cerevisiae deletion strains, locus YOR070C, strain gyp1, stronger effect = lower value 0.992 | S. cerevisiae deletion strains, locus YOR080W, strain dia2, stronger effect = lower value 0.988 | S. cerevisiae deletion strains, locus YOR083W, strain WHI5, stronger effect = lower value 0.984 | S. cerevisiae deletion strains, locus YOR106W, strain vam3, stronger effect = lower value 0.979 | S. cerevisiae deletion strains, locus YOR136W, strain idh2, stronger effect = lower value 1.02 | S. cerevisiae deletion strains, locus YOR144C, strain elg1, stronger effect = lower value 1.03 | S. cerevisiae deletion strains, locus YOR184W, strain ser1, stronger effect = lower value 1.02 | S. cerevisiae deletion strains, locus YOR231W, strain MKK1, stronger effect = lower value 1.02 | S. cerevisiae deletion strains, locus YOR265W, strain rbl2, stronger effect = lower value 0.991 | S. cerevisiae deletion strains, locus YOR270C, strain vph1, stronger effect = lower value 1.04 | S. cerevisiae deletion strains, locus YOR290C, strain snf2, stronger effect = lower value 1.03 | S. cerevisiae deletion strains, locus YOR316C, strain cot1, stronger effect = lower value 1.02 | S. cerevisiae deletion strains, locus YPL051W, strain arl3, stronger effect = lower value 1.01 | S. cerevisiae deletion strains, locus YPL055C, strain LGE1, stronger effect = lower value 1.02 | S. cerevisiae deletion strains, locus YPL078C, strain atp4, stronger effect = lower value 0.994 | S. cerevisiae deletion strains, locus YPL106C, strain sse1, stronger effect = lower value 0.968 | S. cerevisiae deletion strains, locus YPL240C, strain hsp82, stronger effect = lower value 0.994 | S. cerevisiae deletion strains, locus YPL241C, strain CIN2, stronger effect = lower value 1.01 | S. cerevisiae deletion strains, locus YPL256C, strain CLN2, stronger effect = lower value 1.03 | S. cerevisiae deletion strains, locus YPR119W, strain clb2, stronger effect = lower value 1.02 | S. cerevisiae deletion strains, locus YPR141C, strain kar3, stronger effect = lower value 1.02 | S. cerevisiae deletion strains, locus YPR163C, strain tif3, stronger effect = lower value 1.04 | S. cerevisiae deletion strains, locus YPR167C, strain met16, stronger effect = lower value 1.02 | S. cerevisiae deletion strains, strain wtn01, stronger effect = lower value 1.02 | S. cerevisiae strains, strain wild type, stronger effect = lower value 1.02
